Sampled rows, rich in hits. Any-hit rate of the full collection: about 1.2%.
RGS7-Gao: human RGS7-Galphao interaction regulation; P09471; Multiplexed bead flow cytometry, RGS7-Galphao binding; actives lie on both sides; binding response (% of control), % at 10 µM; 220,000 tested, 0.35% active; in the data active = binding response below about 49% or above about 150%; inconclusive = no clear call, values can overlap the other calls; inactive = in between;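 also: fluorescent Galphao held in activated GDP-AlF4 state binding bead-coupled RGS7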
Target sequence (P09471 whole entry, looked up): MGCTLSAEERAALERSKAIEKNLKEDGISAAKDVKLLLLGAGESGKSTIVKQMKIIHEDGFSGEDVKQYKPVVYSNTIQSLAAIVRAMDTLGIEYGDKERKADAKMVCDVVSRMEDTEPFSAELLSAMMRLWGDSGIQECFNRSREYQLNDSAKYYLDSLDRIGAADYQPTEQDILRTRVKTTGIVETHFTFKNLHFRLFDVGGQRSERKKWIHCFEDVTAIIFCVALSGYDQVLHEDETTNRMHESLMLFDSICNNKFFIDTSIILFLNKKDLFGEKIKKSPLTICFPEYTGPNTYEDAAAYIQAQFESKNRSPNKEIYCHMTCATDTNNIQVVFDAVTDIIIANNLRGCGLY
Avidin bead fluor: avidin bead compound fluorescence profile; Avidin beads, compound fluorescence 488/530 nm, flow cytometry; active compounds read high; fluorescence (KMESF) at 10 µM; 220,000 tested, 0.38% active; AID 1775; in the data active = fluorescence above about 47
RGS4-Gao reg: human RGS4-Galphao interaction regulation; P09471; AID 1415; Multiplexed bead flow cytometry, RGS4-Galphao binding; actives lie on both sides; 220,000 tested, 0.33% active; binding response (% of control), % at 10 µM; in the data active = binding response below about 49% or above about 150%; inactive = in between;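 also: fluorescent Galphao activated with aluminum fluoride binding bead-coupled RGS4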
GSH bead fluor: GSH bead compound fluorescence profile | GSH beads flow cytometry, compound fluorescence 488/530 nm; active compounds read high | fluorescence (KMESF) at 10 µM | 190,000 tested, 0.25% active; in the data active = fluorescence above about 89;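 also: glutathione beads carrying GST-tagged Bcl family fusion proteins plus one bare bead set; values are compound well signal with DMSO vehicle wells as background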
RGS8-Gao reg: regulators of human RGS8-Galphao interaction; P09471; multiplexed bead flow cytometry, RGS8-Galphao binding; actives lie on both sides; response (percent of control binding), % at 10 µM; 220,000 tested, 0.34% active; in the data active = response below about 60% or above about 140%; inactive = in between;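 also: Galphao activated as the GDP aluminium fluoride complex binding bead-coupled RGS8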
RGS16-Gao HTS: modulates binding between human RGS16 and Galphao; O15492+P09471; bead-based flow cytometry RGS16-Galphao binding, fluorescence; actives lie on both sides; binding response (% of control), % at 10 µM; 220,000 tested, 0.38% active; AID 1441; call rule not given here;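 also: Galphao activated by GDP with aluminum fluoride before binding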
Target sequence (O15492 whole entry, looked up): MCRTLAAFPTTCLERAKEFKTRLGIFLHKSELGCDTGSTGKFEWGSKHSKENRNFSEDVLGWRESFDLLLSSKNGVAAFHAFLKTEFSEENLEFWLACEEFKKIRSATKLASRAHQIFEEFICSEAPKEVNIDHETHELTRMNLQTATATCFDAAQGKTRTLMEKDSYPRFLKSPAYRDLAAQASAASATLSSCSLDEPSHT
Target sequence (P09471 whole entry, looked up): as the sequence (P09471 whole entry, looked up) above
An asterisk follows results filed as active; ? = inconclusive; . = no result shown; ! = not active in a repeat; [ ] = remark or other dose.

SMILES	RGS7-Gao	Avidin bead fluor	RGS4-Gao reg	GSH bead fluor	RGS8-Gao reg	RGS16-Gao HTS
Cc1cc(C)n2ncc(C(=O)NCc3ccccc3)c2n1	98.7	7	99.5	264*	102.1	105.3
O=C(Nc1ccc(S(=O)(=O)N2CCCC2)cc1)N1c2ccccc2Sc2ccccc21	127.0	77*	99.5	24	98.3	103.0
COc1ccc2nc(SCC(=O)Nc3ccccc3C)[nH]c2c1	109.7	64*	99.4	19	99.0	99.2
CCSc1nnc(NC(=O)C2CCN(S(=O)(=O)c3c(C)c(C)cc(C)c3C)CC2)s1	97.1	3	99.9	7	103.9	106.4
COc1ccccc1-c1nn2c(-c3ccco3)nnc2s1	93.8	2	97.6	16	99.9	95.6
O=C(NCCN1CCN(Cc2ccc([N+](=O)[O-])cc2)CC1)C(=O)Nc1ccccc1	97.1	18	96.8	33	99.8	99.2
CCOC(=O)c1c(C)[nH]c(C)c1C(=O)COc1ncnc2cc([N+](=O)[O-])ccc12	95.8	26	97.6	3	99.8	100.4
COc1ccc(Nc2nnc(SC(C(=O)Nc3cc(C)ccc3C)c3ccccc3)s2)cc1 (stereo not drawn)	104.2	12	101.5	16	103.7	101.6
CC1CCCCN1CCn1c(=S)[nH]c2cc3c(cc2c1=O)OCO3 (stereo not drawn)	100.9	6	105.9	14	103.8	158.6
CC(C)CNC(=O)COC(=O)c1cc(Cl)cc(Cl)c1N	94.5	7	93.3	265*	95.4	99.0
O=C1c2ccncc2C(=O)N1CO	-10.4*	-3	-31.1*	11	8.6*	-19.9*
C=CCNC(=O)/C(=C\C=C\c1ccccc1)NC(=O)c1ccc(OCCCC)cc1	13.2*	-2	20.1*	19	11.6*	1.7*
Cn1ncc(Cl)c1C(=O)Nc1sc2c(c1C(N)=O)CCC2	87.6	6	90.2	99*	102.6	94.6
CCCc1nnc(NC(=O)c2ccncc2)s1	92.3	3	83.1	239*	90.6	-0.9
Cc1cc2cc(C)c3nnc(SCC(=O)N4CCc5ccccc54)n3c2cc1C	14.4*	-2	21.6*	23	12.3*	1.3*
COc1ccc(NC(=O)CCN2C(=O)c3ccncc3C2=O)cc1OC	?	8	102.0	.	100.7	107.4
CCc1nc2c(sc3nc4c(cc32)COC(C)(C)C4)c(=O)n1Cc1ccco1	114.1	65*	104.1	18	92.8	97.2
O=C(NN1C(=O)c2ccccc2C1=O)c1ccc2c(c1)C(=O)N(CC1CCCO1)C2=O (stereo not drawn)	?	52*	112.5	.	103.7	110.5
COc1ccccc1NC(=O)N1CCCC1C(=O)NC12CC3CC(CC(C3)C1)C2 (stereo not drawn)	105.2	8	100.8	280*	101.2	104.2
O=C(CN1CCOCC1)n1c2ccccc2c2ccccc21	99.7	8	97.8	256*	99.3	96.3
O=C(C1CCCO1)N1CCN(Cc2c(O)ccc3ccccc23)CC1 (stereo not drawn)	113.0	61*	104.4	16	100.0	100.6
Cc1cc(NC(=O)CN2C(=O)NC(C)(c3ccc(OC(F)F)cc3)C2=O)no1 (stereo not drawn)	109.5	48*	99.9	15	100.1	97.4
CC(C)CNC(=O)CCCc1ccccc1	95.3	9	99.5	8	100.0	100.4
O=C(CSc1nc2ccccc2c(=O)n1-c1ccccc1)NCc1ccc2c(c1)OCO2	103.5	22	102.2	12	97.4	98.8
Cc1ccc(N/C=C(/C#N)c2ccsc2)cc1	99.9	12	102.2	26	102.1	102.5
SMILES	RGS7-Gao	Avidin bead fluor	RGS4-Gao reg	GSH bead fluor	RGS8-Gao reg	RGS16-Gao HTS
Cc1ccc2nc(-c3ccc(NC(=O)CN4C(=O)c5ccccc5C4=O)cc3)sc2c1	107.8	11	99.9	19	99.2	100.4
Nc1nc(N2CCOCC2)nc(N(c2ccccc2)c2ccccc2)n1	98.1	7	100.6	19	101.7	99.9
CCOc1ccc2c(c1)S/C(=C\c1cccs1)C(=O)N2	?	7	97.2	.	99.8	98.8
O=C(CCCc1nc(-c2ccccc2Cl)no1)N1CCOCC1	99.4	10	101.4	12	98.7	104.0
Cc1ccc[n+](-c2nc3ccccc3nc2C(=C=[N-])C#N)c1	?	61*!	110.7	11	82.8	82.2
Cc1onc(-c2c(Cl)cccc2Cl)c1NC(=O)N(C)N	?	49*	134.5	.	106.1	130.9
Cc1onc(-c2ccccc2Cl)c1C(=O)OCC(=O)N1CCCc2ccccc21	106.2	8	105.6	267*	102.0	105.1
COc1ccc(C2C(C#N)=C(C)NC3=C2C(=O)CC(C)(C)C3)c(OC)c1 (stereo not drawn)	98.5	6	100.3	29	102.2	104.5
O=C(O/N=C1\CCS(=O)(=O)c2sccc21)c1ccccc1	106.6	51*	103.3	16	104.8	110.2
COc1ccc2nc(Nc3nc(CSc4nnnn4-c4ccccc4)cc(=O)[nH]3)nc(C)c2c1	134.7	95*	108.6	33	97.8	103.9
CCn1c(=O)c(C(=O)Nc2nc3ccccc3[nH]2)c(O)c2ccccc21	105.6	4	105.0	114*	103.5	108.4
COC1CCN(C(=O)CC2C(=O)NCCN2CC2CCCCC2)CC1 (stereo not drawn)	97.5	1	97.9	15	99.7	97.4
Cc1ccc(C)c2[nH]c(=O)c(C(c3nnnn3Cc3ccccc3)N3CCc4ccccc4C3)cc12 (stereo not drawn)	101.9	8	102.5	266*	101.9	102.0
COc1cc(-c2c(C#N)c(=O)[nH]c3c2c(C)nn3-c2ccccc2)ccc1O	108.6	48*	102.8	17	101.6	101.5
CCOC(=O)CC(N)c1cccc([N+](=O)[O-])c1 (stereo not drawn)	101.1	6	104.4	13	101.8	101.2
Cc1ccc(OCC(=O)O/N=C(\N)Cc2ccc(Cl)cc2)cc1	96.2	27	98.7	24	101.5	98.2
COc1ccc(NC(=S)N2CCN(c3ncccn3)CC2)c(OC)c1	?	8	95.7	.	97.8	91.3
COC(=O)C1C(O)=C(C(C)=Nc2cccc3ccccc23)C(=O)CC1(C)C (stereo not drawn)	?	5	109.0	.	104.2	108.5
Nc1c(S(=O)(=O)c2cccs2)c2nc3ccccc3nc2n1/N=C/c1cccc(O)c1	111.2	57*	114.4	5	104.4	112.6
COC(=O)CNC(=O)COC(=O)c1cc(Cl)cc(Cl)c1N	101.9	31	99.6	22	98.4	99.8
COc1ccc(OCCC(=O)OCC(=O)NCc2ccco2)cc1	94.4	6	92.5	259*	99.1	92.2
CC(C)(C)C1CCC(=NNC(=O)CN(c2ccccc2)S(=O)(=O)c2ccccc2[N+](=O)[O-])CC1 (stereo not drawn)	128.3	53*	144.7	20	101.0	103.0
